This is an account of results in PMC5540273 (PLoS ONE, 2017).

Test systems include ANKK1; AURKA; AURKB; AURKC; AXL.
What all share (settings): concentration: 1 μM, replicates: in singlicate, n = 1
A further test has as its system T1, AMPK-alpha2.
T1 construct: gene PRKAA2

Another test deals with T2, ARK5.
T2 construct: gene NUAK1

A further test deals with T3, ASK1.
T3 construct: gene MAP3K5

The next test concerns T4, ASK2.
T4 construct: gene MAP3K6

Another test has as its system T5, BIKE.
T5 construct: gene BMP2K

Values joined by “and” are separate entries in the source; they are usually repeats but may differ in a detail not shown here. Equal values may be shown once. Read-outs that look alike come from different tables or passages of the source.
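Also: KINOMEscan kinase panel screen.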

As to `NCCNS(=O)(=O)c1ccc(-c2ccnc3[nH]ccc23)cc1` [GSK977617], the “%Inh” value in the test on AMPK-alpha2 (1 µM) is 60% and 31%; in the test with ANKK1, 0%; with ARK5 (1 µM), 45% and 17%; with ASK1 (1 µM), 30% and 5%; in the test on ASK2 (1 µM), 21% and 18%; in the test on AURKA (1 µM), 51% and 39%. The “%Inh” value with AURKB (1 µM) was 71% and 67%; with AURKC (1 µM), 92.4% and 84%; in the test with AXL (1 µM) it was 93% and 87%; in the test on BIKE (1 µM), 97.4% and 93.3%.

For the compound `O=C(Nc1cccc(-c2nn3ncccc3c2-c2ccnc(Nc3cccc(C(F)(F)F)c3)n2)c1)c1c(F)cccc1F` [GSK299495], the “%Inh” value is 15% with AMPK-alpha2; 0% with ANKK1; 12% in the test on ARK5; 1% in the test on ASK1; 3% in the test with ASK2; 9% in the test with AURKA. For the same compound, the “%Inh” value was found to be 29% in the test on AURKB, 56% in the test with AURKC, 6% in the test on AXL and 19% with BIKE.

Take `Cc1c2ccc(N(C)c3ccnc(Nc4cccc(S(N)(=O)=O)c4)n3)cc2nn1Cc1ccccc1.Cl.Cl` [GW787226]: the “%Inh” value in the test with AMPK-alpha2 is 0%; with ANKK1, 0%; in the test on ARK5, 0%; in the test with ASK1, 0%; in the test with ASK2, 0%; in the test on AURKA it was 29%. For the same compound, the “%Inh” value was 54% in the test with AURKB, 38% with AURKC, 73% with AXL and 0% with BIKE.

Consider `CCCCCc1nc2c(N)ncnc2n1CCCCC` [SKF-97255], for which the “%Inh” value in the test on AMPK-alpha2 was determined as 11%; with ANKK1 it was 0%; in the test with ARK5, 0%; in the test with ASK1 it was 0%; in the test with ASK2, 0%; in the test with AURKA it was 10%. The “%Inh” value with AURKB stood at 37%; in the test on AURKC, 0%; with AXL, 0%; in the test with BIKE it was 0%.

Take `CC(C)Oc1ccc2c(-c3ccnc(Nc4ccc(N5CCN(C)CC5)cc4)n3)cnn2n1` [GW696155]: the “%Inh” value in the test with AMPK-alpha2 is given as 52%; in the test on ANKK1 it was 20%; with ARK5, 95.5%; in the test with ASK1, 0%; in the test with ASK2 it was 0%; with AURKA it was 98.6%. For the same compound, the “%Inh” value is reported as 70% with AURKB, 75% in the test with AURKC, 74% in the test on AXL and 99.8% in the test with BIKE.

For the compound `Nc1nccc(-c2c(-c3ccc(F)cc3)ncn2C2CCN(CC(F)(F)F)CC2)n1` [SB-236560], the “%Inh” value was 0% in the test on AMPK-alpha2; 0% in the test with ANKK1; 0% in the test on ARK5; 0% in the test with ASK1; 0% with ASK2; 2% with AURKA. Moreover, the “%Inh” value in the test on AURKB is 0%; in the test with AURKC, 0%; with AXL, 46%; in the test with BIKE it was 0%.

Regarding `O=c1cc(N2CCOCC2)nc2n(Cc3cccc4ccccc34)ccn12` [GSK2333389], the “%Inh” value with AMPK-alpha2 is reported as 0%; with ANKK1, 0%; in the test on ARK5, 33%; in the test on ASK1, 0%; in the test on ASK2, 15%; in the test on AURKA, 0%. Besides, the “%Inh” value in the test on AURKB was determined as 0%; in the test on AURKC it was 14%; in the test on AXL, 0%; in the test with BIKE, 16%.

With `CC(C)(CN)c1nc(-c2ccc(Cl)c(O)c2)c(-c2ccncc2)[nH]1.O=C(O)C(F)(F)F` [SB-477794], the “%Inh” value is 15% and 13% in the test with AMPK-alpha2 (1 µM); 0% and 1% in the test on ANKK1 (1 µM); 19% and 0% with ARK5 (1 µM); 19% and 0% in the test with ASK1 (1 µM); 1% and 3% with ASK2 (1 µM); 8% and 0% in the test with AURKA (1 µM). Moreover, the “%Inh” value in the test on AURKB (1 µM) is 31% and 15%; with AURKC (1 µM), 0% and 30%; with AXL (1 µM), 5% and 13%; in the test with BIKE (1 µM), 0% and 21%.

With `Cc1ccc(C(=O)NCC(N)=O)cc1-n1c(C)cc(OCc2ccc(F)cc2F)c(Br)c1=O`, the “%Inh” value in the test on AMPK-alpha2 was 11%; with ANKK1, 0%; with ARK5 it was 0%; in the test on ASK1, 12%; in the test on ASK2 it was 0%; in the test on AURKA, 0%. Besides, the “%Inh” value with AURKB is 0%; with AURKC, 8%; with AXL it was 11%; with BIKE, 7%.

Take `CN1c2ccc(CNc3ccc(F)cc3)cc2-c2c(cnn2C)S1(=O)=O`: the “%Inh” value in the test with AMPK-alpha2 is 13%; with ANKK1 it was 0%; with ARK5, 6%; with ASK1 it was 0%; in the test with ASK2, 3%; with AURKA it was 0%. Besides, the “%Inh” value with AURKB stood at 21%; in the test with AURKC, 0%; in the test on AXL, 11%; in the test with BIKE it was 0%.

Turning to `O=C(Nc1n[nH]c2cc(-c3cccc(F)c3)ccc12)C1CC1` [SB-735464], the “%Inh” value in the test on AMPK-alpha2 was 69%; in the test on ANKK1, 0%; with ARK5 it was 0%; in the test with ASK1 it was 0%; in the test on ASK2, 22%; in the test on AURKA, 18%. Further, the “%Inh” value was determined as 39% in the test on AURKB, 35% in the test on AURKC, 27% in the test with AXL and 21% in the test with BIKE.

For the compound `CN1c2ccc(NCc3ccc(F)cc3)cc2-c2c(cnn2C)S1(=O)=O`, the “%Inh” value in the test on AMPK-alpha2, in the test on ANKK1, in the test with ARK5, in the test with ASK1, with ASK2 and with AURKA was 0% each time. The “%Inh” value is 14% in the test with AURKB, 0% with AURKC, 0% in the test with AXL and 0% in the test on BIKE.

On to `Fc1ccc(-c2nn3c(OCC(F)(F)F)cccc3c2-c2ccncc2)cc1` [GW514784], for which the “%Inh” value in the test on AMPK-alpha2 came to 0%; in the test with ANKK1, 25%; in the test with ARK5, 0%; in the test with ASK1, 0%; in the test with ASK2 it was 0%; in the test with AURKA it was 0%. The “%Inh” value in the test on AURKB worked out at 0%; in the test on AURKC, 0%; with AXL it was 0%; with BIKE it was 11%.

With `COCCNC(=O)c1ccc(-c2cc(C(=O)NC3CC3)cc(F)c2C)cc1` [GW868318], the “%Inh” value with AMPK-alpha2 came to 0%; with ANKK1, 11%; in the test with ARK5, 0%; in the test with ASK1, 5%; in the test on ASK2, 26%; with AURKA, 27%. Moreover, the “%Inh” value with AURKB stood at 33%; with AURKC it was 0%; with AXL, 0%; with BIKE, 7%.

For `Cc1cccc(-c2nc(Nc3ccc4ncsc4c3)c3ccccc3n2)n1` [GW867588], the “%Inh” value with AMPK-alpha2 is listed as 0%; in the test on ANKK1, 0%; in the test with ARK5 it was 0%; with ASK1, 15%; in the test with ASK2, 20%; with AURKA it was 22%. Besides, the “%Inh” value in the test with AURKB came out at 8%; in the test with AURKC, 0%; in the test on AXL, 0%; in the test on BIKE it was 0%.

As for `COc1cc2c(cc1OC[C@@H](O)CO)ncc1c3ccc(C#N)cc3[nH]c21`, the “%Inh” value with AMPK-alpha2 came out at 0%; in the test on ANKK1, 73%; in the test on ARK5 it was 0%; with ASK1, 0%; in the test with ASK2 it was 0%; in the test with AURKA it was 6%. For the same compound, the “%Inh” value in the test on AURKB came out at 52%; in the test on AURKC, 0%; in the test on AXL, 17%; with BIKE it was 96.2%.

Turning to `Cc1cccc(Cn2ccn3c(=O)cc(N4CCOCC4)nc23)c1` [GSK2297542], the “%Inh” value in the test on AMPK-alpha2 worked out at 12%; in the test on ANKK1 it was 19%; in the test with ARK5 it was 12%; with ASK1 it was 0%; in the test with ASK2, 6%; in the test on AURKA it was 15%. Moreover, the “%Inh” value is 0% in the test with AURKB, 18% with AURKC, 5% with AXL and 15% in the test with BIKE.
